# In PubChem BioAssay AID652015 (National Center for Advancing Translational Sciences (NCATS), 2013):
# Records with an inconclusive call do not appear. Activity calls are given as the source filed them. Calls follow the shape of the dose curve; as a rule, active = well fitted inhibition curve with a large enough effect; inconclusive = small, poorly fitted or top-dose-only effect; inactive = no such curve, though single readings can be large or run the other way.
# Target: Coelenterazine h 2-monooxygenase (Renilla reniformis) (UniProt P27652)
# Sequence (P27652 whole entry, looked up): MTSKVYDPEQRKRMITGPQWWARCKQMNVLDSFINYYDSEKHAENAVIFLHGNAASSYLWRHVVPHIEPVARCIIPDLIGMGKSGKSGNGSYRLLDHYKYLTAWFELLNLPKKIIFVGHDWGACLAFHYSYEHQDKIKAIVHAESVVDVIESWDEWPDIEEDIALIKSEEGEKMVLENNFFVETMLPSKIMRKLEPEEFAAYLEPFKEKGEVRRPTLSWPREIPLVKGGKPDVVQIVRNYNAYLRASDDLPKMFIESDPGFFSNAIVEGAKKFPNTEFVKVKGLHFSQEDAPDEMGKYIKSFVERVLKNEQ
# Experiment: qHTS Assay for Inhibitors of Sea Pansy Luciferase from the GSK Published Protein Kinase Inhibitor Set
# Settings: purified Renilla luciferase, luminescence; series mostly up to 57.5 µM; activity change, negative = inhibition: at the top concentration
# In short: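 Purified R. reniformis luciferase (1 nM final) with 5 uM coelenterazine h in 50 mM Tris acetate pH 7.5, 100 uM NaCl, 0.01% Tween-20, 0.05% BSA. A titration, about 60 uM to 300 pM; luminescence read after about 2 min.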
# Potency is read from the fitted curve at half-maximal effect.
SMILES,"activity change, negative = inhibition",Potency
COc1cc(Nc2ncc(-c3ccccc3)o2)cc(OC)c1OC,24.1% (inactive),
Cc1cc(O)cc(C)c1C=Cc1cncc(C(=O)N(C)C)c1,3.41% (inactive),
Cc1c2ccc(N(C)c3ccnc(Nc4cccc(S(N)(=O)=O)c4)n3)cc2nn1C,,18.3 µM (active)
CCn1c(-c2nonc2N)nc2c(C#CC(C)(C)O)ncc(OCC3CCNCC3)c21,3.18% (inactive),
COc1ccccc1Oc1nccc(-c2c(-c3ccc(F)cc3)ncn2C2CCNCC2)n1,8.41% (inactive),
CN(C)CCNC(=O)Nc1ccc(N(C)c2ccnc(Nc3ccc(CS(C)(=O)=O)cc3)n2)cc1,20.8% (inactive),
COc1ccccc1Nc1ncc(-c2ccccc2)o1,4.64% (inactive),
COc1ccc(-c2ccc3c(NC(=O)C4CC4)n[nH]c3n2)cc1,46.2% (inactive),
CCNC(=O)OC1CNC(C#Cc2cc3ncnc(Nc4ccc(OCc5cccc(F)c5)c(Cl)c4)c3s2)C1 (configuration not stated),39.2% (inactive),
COc1cc2ncn(-c3cc(OCc4ccccc4Cl)c(C(N)=O)s3)c2cc1OC,56.4% (inactive),
CC(=O)NCc1cccc(C#Cc2cncnc2Nc2ccc(OCc3cccc(F)c3)c(Cl)c2)c1,35.6% (inactive),
CC1=C(C(=O)Nc2ccc3[nH]ncc3c2)C(c2ccc(F)cc2)NC(=O)N1 (configuration not stated),-1.71% (inactive),
COc1cccc(-n2cnc3c(NN=Cc4ccncc4)ncnc32)c1,18.6% (inactive),
Cc1ccc(O)cc1Nc1ccnc2ccc(S(C)(=O)=O)cc12,30.1% (inactive),
N#Cc1cccc(Nc2ncc(-c3ccccc3)o2)c1,33.1% (inactive),
COc1ccc(-c2cc3c(N)ncnc3o2)cc1,37.2% (inactive),
Nc1nccc(-c2c(-c3ccc(F)cc3)ncn2C2CCC(O)CC2)n1 (configuration not stated),9.21% (inactive),
